# Rows were chosen to be rich in hits. Some 2.3% of all compounds tested hit in one or more screens of this group.
# Pf Dd2 inh: P. falciparum Dd2 growth inhibition. SYBR Green, 72 h; active compounds read low. activity change, % at 10 µM. 94,000 tested, 2.3% active. AID 1159554; in the data active = activity change below about -80%
# C diff HTS: blocks growth of Clostridium difficile. Clostridium difficile clinical isolate growth, OD600, 24 h; active compounds read low. growth activity, negative = inhibition, % at 16 µg/mL (by protocol). 86,000 tested, 0.25% active. AID 1259249;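 active = mean growth activity at or below -80% and every replicate also at or below -80%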;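 note: 0% = DMSO wells and -100% = levofloxacin 16 µg/mL wells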
# An asterisk follows results filed as active; / = not tested or not shown.
SMILES,Pf Dd2 inh,C diff HTS
CO[C@@H]1CN(C)C(=O)c2cc(NC(C)=O)ccc2OC[C@H](C)N(Cc2ccncc2)C[C@H]1C,-31,/
O=C(C[C@@H]1C=C[C@@H](NC(=O)C2CC2)[C@@H](CO)O1)Nc1nccs1,-12,/
Cc1noc(C)c1S(=O)(=O)Nc1ccc2c(c1)C(=O)N([C@H](C)CO)C[C@@H](C)[C@@H](CN(C)C(=O)Nc1ccccc1)OCCCC[C@@H](C)O2,-84*,7
O=C(Nc1ccccc1F)N1CCCCN2[C@H](CO)[C@H](c3ccc(C#Cc4ccccc4)cc3)[C@@H]2C1,-89*,-2
Cc1ccc(-c2ccc([C@H]3[C@@H](CO)N4CCCCN(C(=O)Nc5ccccc5)C[C@H]34)cc2)cc1,-32,0
C[C@H](CO)N1C[C@H](C)[C@@H](CN(C)S(=O)(=O)c2ccccc2)OCCCC[C@H](C)Oc2ccc(NC(=O)Nc3cccc4ccccc34)cc2C1=O,-43,-1
O=S(=O)(c1ccccc1F)N1C[C@@H]2N[C@H](C1)C2c1ccc(/C=C/c2ccccc2)cc1 (stereo partly specified),-78,10
C[C@H]1CN([C@@H](C)CO)C(=O)c2cccc(NC(=O)Nc3ccc4c(c3)OCO4)c2O[C@@H]1CN(C)C(=O)Nc1ccc2c(c1)OCO2,19,-7
C[C@@H]1CN([C@@H](C)CO)C(=O)Cc2cc(NC(=O)Nc3ccc4c(c3)OCO4)ccc2O[C@@H]1CN(C)C,9,0
CN1[C@@H]2c3ccc(-c4cccnc4)c(=O)n3C[C@H]1[C@H](CO)[C@H]2C(=O)N1CCC(Cc2ccccc2)CC1,-44,1
COc1ccc(S(=O)(=O)Nc2ccc3c(c2)C(=O)N([C@@H](C)CO)C[C@H](C)[C@H](CN(C)S(=O)(=O)c2ccc(Cl)cc2)OCCCC[C@@H](C)O3)cc1,-61,5
CCCNC(=O)C[C@@H]1CC[C@H]2[C@@H](COc3ccc(NC(=O)NCC)cc3C(=O)N2C)O1,2,-8
COc1ccc2c3c(n(C)c2c1)[C@@H](CO)N(C(=O)Nc1ccc(F)cc1)CC31CCN(Cc2ccccn2)CC1,-88*,-2
C[C@@H]1CN([C@@H](C)CO)C(=O)Cc2cc(NS(=O)(=O)c3ccc(Cl)cc3)ccc2O[C@H]1CN(C)S(=O)(=O)c1ccc(Cl)cc1,-85*,17
COc1ccc(-c2ccc3c(c2)[C@H]2[C@H](CCN2C(=O)C2CC2)[C@@H](CO)N3C)cc1,-7,14
C[C@H](CO)N1C[C@H](C)[C@@H](CN(C)CC2CCCCC2)Oc2c(NC(=O)CCCCCC(=O)Nc3ccccc3N)cccc2C1=O,-88*,5
C[C@H]1CN([C@@H](C)CO)C(=O)c2cccc(NC(=O)Nc3ccc(F)cc3)c2O[C@H]1CN(C)Cc1ccc(C(=O)Nc2ccccc2N)cc1,-71,13
Cc1ccc(S(=O)(=O)Nc2ccc3c(c2)C(=O)N([C@H](C)CO)C[C@H](C)[C@@H](CN(C)C(=O)Nc2cccc4ccccc24)OCCCC[C@H](C)O3)cc1,-72,-1
CCN(C[C@@H]1N[C@H](CO)[C@H]1c1ccccc1)C(=O)c1ccncc1,6,5
COc1ccc2c3c(n(C)c2c1)[C@@H](CO)N(C(=O)C1CCCC1)CC31CCN(C(=O)Nc2cccc(F)c2)CC1,-91*,0
CC=Cc1ccc2n(c1=O)C[C@@H]1[C@@H](CO)[C@H](C(=O)N(C)C)[C@H]2N1Cc1cc(F)ccc1F (mixture of isomers),/,2
COc1ccc(NC(=O)Nc2ccc3c(c2)C(=O)N([C@H](C)CO)C[C@@H](C)[C@H](CN(C)S(=O)(=O)c2ccc(C)cc2)OCCCC[C@@H](C)O3)cc1,-75,/
C[C@@H]1CN([C@@H](C)CO)C(=O)c2c(c3ccccc3n2C)-c2ccccc2CO[C@@H]1CN(C)S(=O)(=O)c1cccc(F)c1,-70,3
C[C@@H]1CCCCO[C@@H](CN(C)Cc2ccccc2)[C@H](C)CN([C@@H](C)CO)C(=O)c2cc(NC(=O)Nc3ccccc3)ccc2O1,-70,/
CCC(=O)N1[C@@H]2c3ccc(-c4ccccc4F)c(=O)n3C[C@@H]2[C@@H](CO)[C@@H]1C(=O)OC,5,-6
SMILES,Pf Dd2 inh,C diff HTS
C[C@H](CO)N1C[C@H](C)[C@H](CN(C)S(=O)(=O)c2ccc(F)cc2)Oc2ccc(NS(=O)(=O)c3ccc(Cl)cc3)cc2C1=O,-93*,1
COc1ccccc1-c1ccc([C@@H]2[C@@H]3CN(S(=O)(=O)c4ccc(-c5ccccc5)cc4)C[C@H]2N3)cc1,-89*,6
CCCC(=O)N1CC2(CN(C(=O)Nc3cccc(F)c3)C2)c2c(n(C)c3cc(OC)ccc23)[C@@H]1CO,-23,17
COc1ccc2c3c(n(C)c2c1)[C@@H](CO)N(Cc1ccccc1F)CC31CCN(C(=O)C2CC2)CC1,-60,4
CCCNC(=O)N1CC2(CCN(CC3CCCCC3)CC2)c2c(n(C)c3cc(OC)ccc23)[C@H]1CO,-70,-9
COc1ccc(NC(=O)Nc2cccc3c2O[C@@H](CN(C)Cc2ccc(C(=O)Nc4ccccc4N)cc2)[C@@H](C)CN([C@H](C)CO)C3=O)cc1,-66,3

# Source: PubChem BioAssay (Broad Institute)
